PubChem BioAssay AID1159580 (chemical genetic matrix, 2015)
Several values for one entry are separate records, joined by “and”; a condition that tells them apart may be missing. Equal entries are not always repeated. Screen size: about 5,500 compounds; about 2,000 (36%) were called active. Inconclusive results (about 18%) are left out. Cut-off read from the data, not from the text of the source: active = normalized growth mostly below about 0.91 (no sharp cut-off); inconclusive = no clear call, values can overlap the other calls; inactive = mostly above about 0.92. The list shows a part of the results.

Test: chemical genetic growth profiling, strain panel (AID 1159580);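 note: tested at 20 µM; growth read once vehicle control cultures reached saturation at 30 °C; 1 = growth at the plate median or of vehicle wells; lower values mean less growth of the strain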
Conditions: S. cerevisiae deletion strains, growth OD

Measured: normalized growth

O=C1C=CC2=C3c4cc(O)c(O)cc4CC3(O)COC2=C1O (centres undefined)
active: locus YAL013W, strain DEP1, stronger effect = lower value 0.873 | locus YDR069C, strain doa4, stronger effect = lower value 0.896 | locus YDR162C, strain NBP2, stronger effect = lower value 0.789 | locus YGR229C, strain SMI1, stronger effect = lower value 0.557 | locus YHR027C, strain rpn1, stronger effect = lower value 0.908 | locus YJL187C, strain SWE1 (second series), stronger effect = lower value 0.826
inactive: locus YAL021C, strain ccr4, stronger effect = lower value 0.933 | locus YAL026C, strain drs2, stronger effect = lower value 0.945 | locus YAL030W, strain snc1, stronger effect = lower value 1.02 | locus YBL061C, strain skt5, stronger effect = lower value 0.993 | locus YBR009C, strain hhf1, stronger effect = lower value 0.999 | locus YBR021W, strain FUR4, stronger effect = lower value 1.04 | locus YBR023C, strain chs3, stronger effect = lower value 0.949 | locus YBR171W, strain sec66, stronger effect = lower value 1.06 | locus YBR229C, strain ROT2, stronger effect = lower value 0.996 | locus YBR231C, strain swc5, stronger effect = lower value 0.929 | locus YBR279W, strain paf1, stronger effect = lower value 0.964 | locus YCL011C, strain gbp2, stronger effect = lower value 1.02 | locus YCL016C, strain dcc1, stronger effect = lower value 1.01 | locus YCL029C, strain bik1, stronger effect = lower value 1.04 | locus YCL061C, strain MRC1, stronger effect = lower value 1.01 | locus YCL069W, strain vba3, stronger effect = lower value 1.03 | locus YCR088W, strain abp1, stronger effect = lower value 1.05 | locus YDL005C, strain med2, stronger effect = lower value 1.06 | locus YDL035C, strain GPR1, stronger effect = lower value 0.904 | locus YDL040C, strain nat1, stronger effect = lower value 1.04 | locus YDL074C, strain BRE1, stronger effect = lower value 0.898 | locus YDL101C, strain DUN1, stronger effect = lower value 0.946 | locus YDL134C, strain PPH21, stronger effect = lower value 0.942 | locus YDL185W, strain tfp1, stronger effect = lower value 0.997 | locus YDL192W, strain arf1, stronger effect = lower value 0.998 | locus YDR001C, strain nth1, stronger effect = lower value 1.04 | locus YDR101C, strain arx1, stronger effect = lower value 1.06 | locus YDR137W, strain rgp1, stronger effect = lower value 0.972 | locus YDR159W, strain sac3, stronger effect = lower value 1.13 | locus YDR195W, strain ref2 1.11 | locus YDR297W, strain sur2, stronger effect = lower value 1.01 | locus YDR318W, strain mcm21, stronger effect = lower value 1.01 | locus YDR334W, strain swr1, stronger effect = lower value 0.992 | locus YDR335W, strain msn5, stronger effect = lower value 1.01 | locus YDR388W, stronger effect = lower value 1.03 | locus YDR392W, strain spt3, stronger effect = lower value 1.03 | locus YDR502C, strain sam2, stronger effect = lower value 1.01 | locus YEL003W, strain gim4, stronger effect = lower value 1.01 | locus YEL037C, strain rad23, stronger effect = lower value 1.01 | locus YEL061C, strain CIN8 (second series), stronger effect = lower value 1.04 | locus YEL061C, strain CIN8, stronger effect = lower value 0.964 | locus YER015W, strain faa2, stronger effect = lower value 0.99 | locus YER016W, strain bim1, stronger effect = lower value 1.04 | locus YER110C, stronger effect = lower value 1.05 | locus YER111C, strain swi4, stronger effect = lower value 1.01 | locus YER155C, strain BEM2 (second series), stronger effect = lower value 1.03 | locus YER155C, strain BEM2, stronger effect = lower value 1.05 | locus YER167W, strain BCK2, stronger effect = lower value 1.06 | locus YFR010W, strain ubp6, stronger effect = lower value 0.985 | locus YGL078C, strain dbp3, stronger effect = lower value 1.02 | locus YGL086W, strain mad1, stronger effect = lower value 1.02 | locus YGL167C, strain pmr1, stronger effect = lower value 1.03 | locus YGL173C, strain kem1, stronger effect = lower value 0.947 | locus YGL227W, strain vid30, stronger effect = lower value 1.06 | locus YGL240W, strain doc1, stronger effect = lower value 1.11 | locus YGL248W, strain PDE1, stronger effect = lower value 0.934 | locus YGL253W, strain hxk2, stronger effect = lower value 0.959 | locus YGR078C, strain PAC10, stronger effect = lower value 0.957 | locus YGR135W, strain pre9, stronger effect = lower value 0.985 | locus YGR252W, strain gcn5, stronger effect = lower value 0.966 | locus YHR013C, strain ard1, stronger effect = lower value 0.901 | locus YHR030C, strain SLT2, stronger effect = lower value 0.999 and 0.987 | locus YHR079C, strain IRE1 (second series), stronger effect = lower value 1.03 | locus YHR079C, strain IRE1, stronger effect = lower value 1.01 | locus YHR094C, strain hxt1, stronger effect = lower value 1.05 | locus YHR129C, strain ARP1, stronger effect = lower value 0.967 | locus YHR142W, strain chs7, stronger effect = lower value 0.943 | locus YHR200W, strain rpn10, stronger effect = lower value 1.03 | locus YIL066C, strain RNR3, stronger effect = lower value 0.881 | locus YIL073C, strain SPO22, stronger effect = lower value 0.812 | locus YIL125W, strain kgd1, stronger effect = lower value 1.01 | locus YIR030C, strain dcg1, stronger effect = lower value 1.03 | locus YJL092W, strain hpr5, stronger effect = lower value 1.04 | locus YJL095W, strain BCK1 (second series), stronger effect = lower value 1.01 | locus YJL095W, strain BCK1, stronger effect = lower value 0.926 and 1.02 | locus YJL115W, strain asf1, stronger effect = lower value 1.05 | locus YJL129C, strain trk1, stronger effect = lower value 1.09 | locus YJL134W, strain LCB3, stronger effect = lower value 0.999 | locus YJL154C, strain vps35, stronger effect = lower value 1.03 | locus YJL164C, strain tpk1, stronger effect = lower value 0.968 | locus YJL166W, strain qcr8, stronger effect = lower value 0.995 | locus YJL168C, strain set2, stronger effect = lower value 1.01 | locus YJL187C, strain SWE1, stronger effect = lower value 0.986
